PubChem BioAssay (NCATS)
Results filed as inconclusive are left out. Where a call stands in place of a potency, no number is given. The source made the active and inactive calls. Calls follow the shape of the dose curve; as a rule, active = well fitted inhibition curve with a large enough effect; inconclusive = small, poorly fitted or top-dose-only effect; inactive = flat fitted curve, though single readings scatter.

Each molecule was assayed against Phospholipid hydroperoxide glutathione peroxidase GPX4 (Homo sapiens) (UniProt P36969) (assay: Primary qHTS Assay for Inhibitors of Recombinant Selenoprotein Glutathione Peroxidase 4 (GPX4) (AID 1845192; also: nearly all actives have a fitted effect of over 65% in size)). Conditions: recombinant GPX4, GR-coupled NADPH fluorescence, 15 min; series mostly up to 50 µM.
Outline: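 GR-coupled assay: recombinant GPX4 preincubated 30 min with compound at room temperature; final 200 nM GPX4, 1 mM GSH, 0.5 mM cumene hydroperoxide, 0.5 mM NADPH, 100 nM GR, 0.01% BSA, pH 7.5 Tris. NADPH fluorescence (340/450 nm) read at 0 and 15 min.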

Phospholipid hydroperoxide glutathione peroxidase GPX4 (Homo sapiens), sequence (P36969 whole entry, looked up): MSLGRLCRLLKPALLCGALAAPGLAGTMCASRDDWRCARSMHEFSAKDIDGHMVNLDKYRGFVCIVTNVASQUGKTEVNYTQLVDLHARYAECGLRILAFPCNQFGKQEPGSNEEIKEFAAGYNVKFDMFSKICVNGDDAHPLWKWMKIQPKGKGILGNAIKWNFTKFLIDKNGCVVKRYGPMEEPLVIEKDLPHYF

SMILES	Potency
COc1cc(NC(=O)c2cccc(-n3cc(NC(=O)Nc4cccc(C)c4)cn3)c2)cc(OC)c1OC	inactive
O=C(Nc1cccc(C(F)(F)F)c1)Nc1ccc(Br)cc1-c1nn[nH]n1	inactive
C=C1C(=O)OC2/C=C(\COC(C)=O)CC/C=C(\C=O)CC(OC(=O)C(C)CC)C12 (stereo not drawn)	inactive
COc1cc([C@H]2O[C@H](c3cc(OC)c4c(c3)OCO4)[C@H](C)[C@H]2C)cc(OC)c1OC	inactive
CCNC(=O)Nc1ccc(-c2nc3c(c(N4CCOCC4C)n2)CCN(C2COC2)C3)cc1 (stereo not drawn)	inactive
C[C@H](Oc1cc(-n2cnc3ccc(CN4CCN(C)CC4)cc32)sc1C(N)=O)c1ccccc1C(F)(F)F	inactive
C=C1CC[C@@H]2[C@](C)(CO)[C@H](O)CC[C@@]2(C)[C@@H]1/C=C/C1=CCOC1=O	inactive
CCC(C)CC(=O)OC1C(=O)C(CO)=CC(O)C1C(C)C (stereo not drawn)	inactive
COC(CCc1ccc(O)cc1)CC(=O)CCc1ccc(O)cc1 (stereo not drawn)	inactive
Cc1cccc(CC(=O)N2CCc3c2ccc(-c2cn(C)c4ncnc(N)c24)c3F)n1	inactive
c1cc(-c2cnn3cc(-c4ccc(N5CCNCC5)cc4)cnc23)c2cccnc2c1	inactive
C[C@H]1CC[C@@]2(OC1)O[C@H]1CC3C4CC[C@H]5C[C@@H](O)CC[C@]5(C)C4=CC(=O)[C@]3(C)[C@H]1[C@@H]2C (stereo partly drawn)	inactive
CCN(Cc1cc(Nc2nc(C)cn3c(-c4cn[nH]c4)cnc23)sn1)C(C)(C)CO	inactive
C/C(=C\CCC(C)C1=CCC2(C)OC3=C(CC12)C(=O)C(O)CC3)CO (stereo not drawn)	inactive
O=C(NC1CCC1)c1ccc(C#Cc2cccc(F)c2)nc1	inactive
C=C(C(=O)O[C@H]1C/C(C)=C/CC/C(CO)=C/[C@H]2OC(=O)C(=C)[C@H]12)C(O)CO (stereo partly drawn)	inactive
C=C1C(=O)OC2/C=C(\C)CC/C=C(\C)CC(OC(C)=O)C12 (stereo not drawn)	inactive
C=C(C)[C@@H]1CC[C@]2(C(=O)O)CC[C@]3(C(=O)O)[C@H](CCC4[C@@]5(C)CCC(=O)C(C)(C)C5CC[C@]43C)C12 (stereo partly drawn)	inactive
C=C(CCC1C(C)(O)CCC2C(C)(C)C(O)CCC12C)C(O)CO (stereo not drawn)	inactive
O=C(Nc1ccccc1)c1ccc(Nc2nnc(-c3ccc(O)cc3)c3ccccc23)cc1	inactive

SMILES	Potency
CCC(C)C(=O)Oc1cc(C)ccc1C1(COC(=O)C(C)C)CO1 (stereo not drawn)	inactive
CC(=O)C1=CCC2C3CC=C4CC(O)CC(O)C4(C)C3C(O)CC12C (stereo not drawn)	inactive
CNC(=O)c1cc(Oc2ccc(NC(=O)c3cccc(C(F)(F)F)c3)cc2)ccn1	inactive
C[C@H](CN(C)C)Oc1nc(Nc2cc3cccc(Cl)c3cn2)cnc1C#N	inactive
O=C(NCCCNc1nc(Nc2cccc(CN3CCOCC3)c2)ncc1C1CC1)C1CCC1	inactive
CCOc1cc(C(C)(C)C)ccc1C1=N[C@@](C)(c2ccc(Cl)cc2)[C@@](C)(c2ccc(Cl)cc2)N1C(=O)N1CCN(CC(=O)N2CCOCC2)CC1	inactive
CC(=O)NCc1cccc(OC[C@@H](O)CNCCc2ccc(NS(=O)(=O)c3ccccc3)cc2)c1	inactive
Cn1c(SCC(=O)N2CCC[C@H]2C(=O)Nc2ccccc2-c2ccccc2)nc2ccccc21	inactive
CC(C)Oc1ccc(-c2cnc3c(-c4ccnc5ccccc45)cnn3c2)cc1	inactive
CN1CCN(Cc2ccc(NC(=O)Cc3ccc(Oc4cc(NC(=O)C5CC5)ncn4)cc3)cc2C(F)(F)F)CC1	inactive
CCOc1cccc(NC(=O)c2ccc(N3CCCC3)c(C(F)(F)F)c2)c1	inactive
O=C(NCCO)c1cccc(-c2cc(Nc3ccc(OC(F)(F)F)cc3)ncn2)c1	inactive
Cc1ccc(-c2ncccn2)c(C(=O)N2C[C@H](COc3ccc(F)cn3)CC[C@H]2C)c1	inactive
CC(C)(C)c1ccc(C(=O)Nc2cc(Cl)c(Br)cc2C(=O)O)cc1	inactive
CC(=O)OC1C(OC(=O)c2ccccc2)C2C(C)(C)CCC(OC(C)=O)C2(C)C23CCC(C)(C2)C(=O)CC13 (stereo not drawn)	inactive
CCOC(=O)CCNc1cc(N2CCc3ccccc3CC2)nc(-c2cccnc2)n1	inactive
CC(C)(C)c1ccc(-c2nc3c(N4CCN(Cc5ccc6nccnc6c5)CC4)cccc3[nH]2)cc1	inactive
CC1CCCC(O)CCC/C=C/c2cc(OS(=O)(=O)O)cc(O)c2C(=O)O1 (stereo not drawn)	inactive
Fc1ccc(-c2nc(C3CCNCC3)sc2-c2ccnc(NC3CC3)n2)cc1	inactive

These molecules were tested against Luciferin 4-monooxygenase (Photinus pyralis) (UniProt P08659) (assay: Primary firefly luciferase (FLuc) qHTS assay for identification of artifact compounds. (AID 1845220; also: nearly all actives have a fitted effect of over 60% in size; also: potency is read from the fitted curve at half-maximal effect)). Conditions: purified firefly luciferase, luminescence, 5 min; series mostly up to 54.1 µM.
Outline: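 Titrated compounds were incubated 15 min at RT, protected from light, with luciferin and ATP at 10 uM; reaction started with 10 nM FLuc, luminescence imaged at 5 min, and concentration-response fitted by Hill equation.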

SMILES	Potency
COc1cc(NC(=O)c2cccc(-n3cc(NC(=O)Nc4cccc(C)c4)cn3)c2)cc(OC)c1OC	inactive
O=C(Nc1cccc(C(F)(F)F)c1)Nc1ccc(Br)cc1-c1nn[nH]n1	inactive
C=C1C(=O)OC2/C=C(\COC(C)=O)CC/C=C(\C=O)CC(OC(=O)C(C)CC)C12 (stereo not drawn)	inactive
COc1cc([C@H]2O[C@H](c3cc(OC)c4c(c3)OCO4)[C@H](C)[C@H]2C)cc(OC)c1OC	inactive
CCNC(=O)Nc1ccc(-c2nc3c(c(N4CCOCC4C)n2)CCN(C2COC2)C3)cc1 (stereo not drawn)	inactive
C[C@H](Oc1cc(-n2cnc3ccc(CN4CCN(C)CC4)cc32)sc1C(N)=O)c1ccccc1C(F)(F)F	inactive
C=C1CC[C@@H]2[C@](C)(CO)[C@H](O)CC[C@@]2(C)[C@@H]1/C=C/C1=CCOC1=O	inactive
CCC(C)CC(=O)OC1C(=O)C(CO)=CC(O)C1C(C)C (stereo not drawn)	inactive
COC(CCc1ccc(O)cc1)CC(=O)CCc1ccc(O)cc1 (stereo not drawn)	inactive
Cc1cccc(CC(=O)N2CCc3c2ccc(-c2cn(C)c4ncnc(N)c24)c3F)n1	inactive
c1cc(-c2cnn3cc(-c4ccc(N5CCNCC5)cc4)cnc23)c2cccnc2c1	inactive
C[C@H]1CC[C@@]2(OC1)O[C@H]1CC3C4CC[C@H]5C[C@@H](O)CC[C@]5(C)C4=CC(=O)[C@]3(C)[C@H]1[C@@H]2C (stereo partly drawn)	inactive
CCN(Cc1cc(Nc2nc(C)cn3c(-c4cn[nH]c4)cnc23)sn1)C(C)(C)CO	inactive
C/C(=C\CCC(C)C1=CCC2(C)OC3=C(CC12)C(=O)C(O)CC3)CO (stereo not drawn)	inactive
O=C(NC1CCC1)c1ccc(C#Cc2cccc(F)c2)nc1	inactive
C=C(C(=O)O[C@H]1C/C(C)=C/CC/C(CO)=C/[C@H]2OC(=O)C(=C)[C@H]12)C(O)CO (stereo partly drawn)	inactive
C=C1C(=O)OC2/C=C(\C)CC/C=C(\C)CC(OC(C)=O)C12 (stereo not drawn)	inactive
C=C(C)[C@@H]1CC[C@]2(C(=O)O)CC[C@]3(C(=O)O)[C@H](CCC4[C@@]5(C)CCC(=O)C(C)(C)C5CC[C@]43C)C12 (stereo partly drawn)	inactive
C=C(CCC1C(C)(O)CCC2C(C)(C)C(O)CCC12C)C(O)CO (stereo not drawn)	inactive
O=C(Nc1ccccc1)c1ccc(Nc2nnc(-c3ccc(O)cc3)c3ccccc23)cc1	inactive

SMILES	Potency
CCC(C)C(=O)Oc1cc(C)ccc1C1(COC(=O)C(C)C)CO1 (stereo not drawn)	inactive
CC(=O)C1=CCC2C3CC=C4CC(O)CC(O)C4(C)C3C(O)CC12C (stereo not drawn)	inactive
CNC(=O)c1cc(Oc2ccc(NC(=O)c3cccc(C(F)(F)F)c3)cc2)ccn1	inactive
C[C@H](CN(C)C)Oc1nc(Nc2cc3cccc(Cl)c3cn2)cnc1C#N	inactive
O=C(NCCCNc1nc(Nc2cccc(CN3CCOCC3)c2)ncc1C1CC1)C1CCC1	inactive
CCOc1cc(C(C)(C)C)ccc1C1=N[C@@](C)(c2ccc(Cl)cc2)[C@@](C)(c2ccc(Cl)cc2)N1C(=O)N1CCN(CC(=O)N2CCOCC2)CC1	inactive
CC(=O)NCc1cccc(OC[C@@H](O)CNCCc2ccc(NS(=O)(=O)c3ccccc3)cc2)c1	inactive
Cn1c(SCC(=O)N2CCC[C@H]2C(=O)Nc2ccccc2-c2ccccc2)nc2ccccc21	inactive
CC(C)Oc1ccc(-c2cnc3c(-c4ccnc5ccccc45)cnn3c2)cc1	inactive
CN1CCN(Cc2ccc(NC(=O)Cc3ccc(Oc4cc(NC(=O)C5CC5)ncn4)cc3)cc2C(F)(F)F)CC1	inactive
CCOc1cccc(NC(=O)c2ccc(N3CCCC3)c(C(F)(F)F)c2)c1	inactive
O=C(NCCO)c1cccc(-c2cc(Nc3ccc(OC(F)(F)F)cc3)ncn2)c1	inactive
Cc1ccc(-c2ncccn2)c(C(=O)N2C[C@H](COc3ccc(F)cn3)CC[C@H]2C)c1	inactive
CC(C)(C)c1ccc(C(=O)Nc2cc(Cl)c(Br)cc2C(=O)O)cc1	6.75 µM (active)
CC(=O)OC1C(OC(=O)c2ccccc2)C2C(C)(C)CCC(OC(C)=O)C2(C)C23CCC(C)(C2)C(=O)CC13 (stereo not drawn)	inactive
CCOC(=O)CCNc1cc(N2CCc3ccccc3CC2)nc(-c2cccnc2)n1	inactive
CC(C)(C)c1ccc(-c2nc3c(N4CCN(Cc5ccc6nccnc6c5)CC4)cccc3[nH]2)cc1	1.51 µM (active)
CC1CCCC(O)CCC/C=C/c2cc(OS(=O)(=O)O)cc(O)c2C(=O)O1 (stereo not drawn)	inactive
Fc1ccc(-c2nc(C3CCNCC3)sc2-c2ccnc(NC3CC3)n2)cc1	inactive
